Values without a mark were called inactive.
How the values were obtained:
Test in all cases: log2 ratio of Biotin-Ahx-Ub-VS probe labelling (fragment/DMSO); higher = less target engagement (more negative = stronger competition), active = hit call of the paper (q ≤ 0.05, log2 ratio ≤ -1)
Settings in all cases: compound concentration: 200 uM; treatment time: 3 h
ALG13 = target: T1, ALG13 (UniProt Q9NP73)
T1 sequence (whole entry): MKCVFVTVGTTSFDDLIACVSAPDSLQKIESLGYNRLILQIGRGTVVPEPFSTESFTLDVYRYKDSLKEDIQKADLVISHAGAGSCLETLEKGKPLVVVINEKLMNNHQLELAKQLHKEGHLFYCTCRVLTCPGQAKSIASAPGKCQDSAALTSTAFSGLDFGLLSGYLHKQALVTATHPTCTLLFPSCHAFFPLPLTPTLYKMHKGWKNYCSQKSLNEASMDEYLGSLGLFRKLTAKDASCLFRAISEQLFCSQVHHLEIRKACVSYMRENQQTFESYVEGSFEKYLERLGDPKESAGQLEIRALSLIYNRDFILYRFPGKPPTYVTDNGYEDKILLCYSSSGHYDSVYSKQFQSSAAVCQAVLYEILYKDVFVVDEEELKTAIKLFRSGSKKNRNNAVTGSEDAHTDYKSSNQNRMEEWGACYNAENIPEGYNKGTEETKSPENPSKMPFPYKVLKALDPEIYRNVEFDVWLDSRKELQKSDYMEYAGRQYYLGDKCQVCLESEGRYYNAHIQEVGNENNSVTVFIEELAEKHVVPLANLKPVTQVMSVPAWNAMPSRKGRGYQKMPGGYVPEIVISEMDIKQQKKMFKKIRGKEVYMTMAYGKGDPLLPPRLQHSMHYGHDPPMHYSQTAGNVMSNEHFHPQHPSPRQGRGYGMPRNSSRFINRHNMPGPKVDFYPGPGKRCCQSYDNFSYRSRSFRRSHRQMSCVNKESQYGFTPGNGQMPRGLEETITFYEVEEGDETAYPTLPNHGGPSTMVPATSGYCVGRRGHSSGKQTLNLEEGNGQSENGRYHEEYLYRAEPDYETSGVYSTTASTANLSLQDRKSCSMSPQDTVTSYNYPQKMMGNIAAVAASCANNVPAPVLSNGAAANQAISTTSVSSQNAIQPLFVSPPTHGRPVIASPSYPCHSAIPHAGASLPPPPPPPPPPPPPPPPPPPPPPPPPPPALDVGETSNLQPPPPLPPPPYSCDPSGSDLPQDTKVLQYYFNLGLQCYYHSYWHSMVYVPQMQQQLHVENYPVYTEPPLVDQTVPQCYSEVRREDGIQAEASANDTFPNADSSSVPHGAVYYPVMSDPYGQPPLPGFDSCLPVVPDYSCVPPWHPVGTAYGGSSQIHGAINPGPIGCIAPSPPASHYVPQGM
Summary of the method: (§1)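 Triplicate samples of HEK293T lysate, 495 µg each, received fragment at 200 µM or vehicle for 3 h, followed by Biotin-Ahx-Ub-VS (0.5 µM final) for 1 h. After NeutrAvidin enrichment of labelled DUBs and LysC/trypsin digestion, peptides were run by diaPASEF LC-MS/MS. The values are average log2 fragment/vehicle ratios from global-median-normalised Spectronaut label-free quantities, tested by unpaired t-test on proteins having ≥2 unique peptides.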

ATXN3 = ATXN3 (UniProt P54252)
Summary of the method: as §1

BAP1 = target: T2, BAP1 (UniProt Q92560)
T2 sequence (whole entry): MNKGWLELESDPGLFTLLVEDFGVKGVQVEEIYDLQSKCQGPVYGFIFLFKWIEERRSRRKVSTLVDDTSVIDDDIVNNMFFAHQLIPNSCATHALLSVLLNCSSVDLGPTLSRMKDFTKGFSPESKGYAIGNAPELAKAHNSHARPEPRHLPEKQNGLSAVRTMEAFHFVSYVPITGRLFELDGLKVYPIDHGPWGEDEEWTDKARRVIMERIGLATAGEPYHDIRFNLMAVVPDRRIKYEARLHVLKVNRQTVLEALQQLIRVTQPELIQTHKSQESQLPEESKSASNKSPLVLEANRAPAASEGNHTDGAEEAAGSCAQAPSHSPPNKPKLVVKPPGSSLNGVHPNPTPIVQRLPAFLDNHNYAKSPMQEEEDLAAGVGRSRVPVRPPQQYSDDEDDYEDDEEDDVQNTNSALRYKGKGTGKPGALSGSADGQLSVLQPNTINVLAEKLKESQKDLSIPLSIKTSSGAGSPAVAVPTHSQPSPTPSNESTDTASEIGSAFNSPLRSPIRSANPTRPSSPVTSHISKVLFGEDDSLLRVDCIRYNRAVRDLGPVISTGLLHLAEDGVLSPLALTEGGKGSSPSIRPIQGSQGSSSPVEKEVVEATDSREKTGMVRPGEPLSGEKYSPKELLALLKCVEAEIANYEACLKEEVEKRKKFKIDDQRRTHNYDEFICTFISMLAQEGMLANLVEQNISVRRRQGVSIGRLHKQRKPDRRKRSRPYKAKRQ
Summary of the method: as §1

EIF3F = EIF3F (UniProt O00303)
Summary of the method: as §1

EIF3H = EIF3H (UniProt O15372)
Summary of the method: as §1

FAM105A = target: T3, FAM105A (UniProt Q9NUU6)
T3 sequence (whole entry): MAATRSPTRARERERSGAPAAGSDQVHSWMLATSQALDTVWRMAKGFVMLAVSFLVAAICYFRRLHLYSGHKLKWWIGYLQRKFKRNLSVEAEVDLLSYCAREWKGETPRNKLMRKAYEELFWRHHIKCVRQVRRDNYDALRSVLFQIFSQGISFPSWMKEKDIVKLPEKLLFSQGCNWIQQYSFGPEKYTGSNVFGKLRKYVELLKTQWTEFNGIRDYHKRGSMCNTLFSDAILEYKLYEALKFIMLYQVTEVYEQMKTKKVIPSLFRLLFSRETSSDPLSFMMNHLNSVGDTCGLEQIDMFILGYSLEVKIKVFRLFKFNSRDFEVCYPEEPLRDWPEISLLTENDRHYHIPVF
Summary of the method: as §1

OTUB1 = OTUB1 (UniProt Q96FW1)
Summary of the method: as §1

OTUD4 = target: T4, OTUD4 (UniProt Q01804)
T4 sequence (whole entry): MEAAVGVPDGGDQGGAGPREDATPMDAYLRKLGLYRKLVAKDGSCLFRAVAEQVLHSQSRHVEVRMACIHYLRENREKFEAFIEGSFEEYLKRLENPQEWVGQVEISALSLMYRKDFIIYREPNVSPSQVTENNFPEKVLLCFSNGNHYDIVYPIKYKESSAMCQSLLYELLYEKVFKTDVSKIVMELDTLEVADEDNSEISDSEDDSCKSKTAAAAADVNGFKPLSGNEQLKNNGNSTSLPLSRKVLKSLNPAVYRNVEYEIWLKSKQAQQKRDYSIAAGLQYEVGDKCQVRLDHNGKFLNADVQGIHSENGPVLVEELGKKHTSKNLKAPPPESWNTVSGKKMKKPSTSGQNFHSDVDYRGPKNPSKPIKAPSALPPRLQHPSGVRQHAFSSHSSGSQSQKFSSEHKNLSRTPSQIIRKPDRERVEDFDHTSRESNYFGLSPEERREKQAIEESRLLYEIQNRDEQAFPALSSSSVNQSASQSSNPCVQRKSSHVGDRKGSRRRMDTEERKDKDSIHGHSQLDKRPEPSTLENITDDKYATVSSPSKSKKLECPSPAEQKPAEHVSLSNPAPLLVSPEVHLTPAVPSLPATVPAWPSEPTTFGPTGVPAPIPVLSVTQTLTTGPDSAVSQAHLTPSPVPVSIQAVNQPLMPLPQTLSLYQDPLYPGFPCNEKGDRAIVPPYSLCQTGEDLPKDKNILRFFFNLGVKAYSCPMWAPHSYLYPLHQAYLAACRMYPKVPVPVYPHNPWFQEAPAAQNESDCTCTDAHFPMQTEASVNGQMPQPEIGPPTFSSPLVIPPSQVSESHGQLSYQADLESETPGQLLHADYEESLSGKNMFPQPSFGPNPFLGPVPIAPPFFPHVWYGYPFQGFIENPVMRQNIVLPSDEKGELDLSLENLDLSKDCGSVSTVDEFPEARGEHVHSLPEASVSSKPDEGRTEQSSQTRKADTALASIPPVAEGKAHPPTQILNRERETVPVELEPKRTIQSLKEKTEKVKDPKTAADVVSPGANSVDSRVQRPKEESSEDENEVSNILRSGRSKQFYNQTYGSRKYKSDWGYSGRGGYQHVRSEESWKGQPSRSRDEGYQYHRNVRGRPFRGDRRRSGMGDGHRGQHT
Summary of the method: as §1

OTUD5 = target: T5, OTUD5 (UniProt Q96G74)
T5 sequence (whole entry): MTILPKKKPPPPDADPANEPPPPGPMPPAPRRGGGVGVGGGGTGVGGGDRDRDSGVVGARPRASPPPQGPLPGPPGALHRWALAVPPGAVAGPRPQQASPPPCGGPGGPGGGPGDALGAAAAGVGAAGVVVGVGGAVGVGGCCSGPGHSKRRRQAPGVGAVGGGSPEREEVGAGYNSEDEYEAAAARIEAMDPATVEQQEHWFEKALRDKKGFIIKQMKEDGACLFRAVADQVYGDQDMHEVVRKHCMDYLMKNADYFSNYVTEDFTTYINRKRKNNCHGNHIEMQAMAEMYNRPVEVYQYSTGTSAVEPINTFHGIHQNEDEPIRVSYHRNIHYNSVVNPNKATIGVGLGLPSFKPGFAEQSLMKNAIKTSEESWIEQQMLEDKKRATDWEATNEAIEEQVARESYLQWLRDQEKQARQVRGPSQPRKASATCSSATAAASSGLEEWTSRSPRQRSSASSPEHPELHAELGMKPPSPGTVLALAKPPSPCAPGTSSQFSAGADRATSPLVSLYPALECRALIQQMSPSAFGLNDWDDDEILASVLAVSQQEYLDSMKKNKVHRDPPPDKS
Summary of the method: as §1

Chain of OTUB1 (Q96FW1 whole entry): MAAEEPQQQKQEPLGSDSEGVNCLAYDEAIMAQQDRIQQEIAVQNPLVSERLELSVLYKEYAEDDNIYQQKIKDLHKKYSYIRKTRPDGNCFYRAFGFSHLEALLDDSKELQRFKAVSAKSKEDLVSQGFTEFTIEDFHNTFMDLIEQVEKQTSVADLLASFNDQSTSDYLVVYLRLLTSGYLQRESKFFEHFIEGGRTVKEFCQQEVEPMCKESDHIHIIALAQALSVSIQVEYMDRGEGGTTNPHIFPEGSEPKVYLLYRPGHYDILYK
Chain of EIF3H (O15372 whole entry): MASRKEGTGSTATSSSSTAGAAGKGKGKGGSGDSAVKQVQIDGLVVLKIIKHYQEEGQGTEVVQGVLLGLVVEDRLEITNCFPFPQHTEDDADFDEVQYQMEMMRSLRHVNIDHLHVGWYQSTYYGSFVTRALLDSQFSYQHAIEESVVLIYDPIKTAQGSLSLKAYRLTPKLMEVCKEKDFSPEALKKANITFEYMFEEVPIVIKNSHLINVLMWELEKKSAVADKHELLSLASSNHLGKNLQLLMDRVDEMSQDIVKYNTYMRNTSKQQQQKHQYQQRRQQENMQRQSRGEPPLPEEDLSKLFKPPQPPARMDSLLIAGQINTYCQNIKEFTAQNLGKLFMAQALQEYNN
Chain of ATXN3 (P54252 whole entry): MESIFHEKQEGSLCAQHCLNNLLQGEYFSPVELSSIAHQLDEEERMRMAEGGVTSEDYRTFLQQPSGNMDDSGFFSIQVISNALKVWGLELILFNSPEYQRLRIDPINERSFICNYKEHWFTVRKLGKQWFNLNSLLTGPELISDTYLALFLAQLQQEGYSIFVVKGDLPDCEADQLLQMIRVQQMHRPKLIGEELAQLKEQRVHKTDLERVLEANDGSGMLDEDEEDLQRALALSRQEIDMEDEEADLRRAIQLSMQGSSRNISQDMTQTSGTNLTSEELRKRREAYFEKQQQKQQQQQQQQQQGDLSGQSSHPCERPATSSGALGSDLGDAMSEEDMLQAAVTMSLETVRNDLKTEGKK
Chain of EIF3F (O00303 whole entry): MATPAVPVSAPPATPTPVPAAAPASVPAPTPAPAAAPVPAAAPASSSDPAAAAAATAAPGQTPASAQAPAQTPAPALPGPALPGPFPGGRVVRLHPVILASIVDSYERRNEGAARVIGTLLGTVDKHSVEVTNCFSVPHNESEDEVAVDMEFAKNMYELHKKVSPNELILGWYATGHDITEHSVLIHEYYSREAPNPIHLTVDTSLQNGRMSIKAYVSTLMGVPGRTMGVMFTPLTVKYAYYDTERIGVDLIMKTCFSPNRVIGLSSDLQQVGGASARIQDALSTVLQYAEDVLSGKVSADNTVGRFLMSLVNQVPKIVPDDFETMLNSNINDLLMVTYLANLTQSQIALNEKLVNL

| Structure (SMILES) | log2 ratio of Biotin-Ahx-Ub-VS probe labelling (ALG13) | log2 ratio of Biotin-Ahx-Ub-VS probe labelling (ATXN3) | log2 ratio of Biotin-Ahx-Ub-VS probe labelling (BAP1) | log2 ratio of Biotin-Ahx-Ub-VS probe labelling (EIF3F) | log2 ratio of Biotin-Ahx-Ub-VS probe labelling (EIF3H) | log2 ratio of Biotin-Ahx-Ub-VS probe labelling (FAM105A) | log2 ratio of Biotin-Ahx-Ub-VS probe labelling (OTUB1) | log2 ratio of Biotin-Ahx-Ub-VS probe labelling (OTUD4) | log2 ratio of Biotin-Ahx-Ub-VS probe labelling (OTUD5) |
| --- | --- | --- | --- | --- | --- | --- | --- | --- | --- |
| Cc1cc(NC(=O)CCl)n(-c2ccccc2)n1 | -0.0258 | -0.205 | -3.5 (active) | -0.154 | 0.0602 | 0.513 | -0.315 | 0.184 | -0.222 |
| COc1cc(Cl)c(C)cc1NC(=O)CCl | -0.216 | -0.37 | -2.01 (active) | 0.0292 | -0.06 | 0.159 | -0.0736 | -0.51 | -0.644 |
| O=C(CCl)N1CCCCCC1c1ncon1 (stereo unspecified) | 0.0534 | -0.268 | -0.409 | 0.0211 | 0.132 | 0.156 | 0.099 | -0.759 | -0.654 |
| CC(NC(=O)CCl)c1cccc(Cl)c1 (stereo unspecified) | 0.0326 | -0.401 | -3.17 (active) | 0.0315 | 0.0634 | -0.0535 | 0.0729 | -0.705 | -0.433 |
| O=C(CCl)Nc1ccc(N2CCCC2=O)cc1 | 0.0794 | 0.0787 | -3.73 (active) | -0.125 | 0.315 | 0.0919 | -0.351 | 0.0281 | -0.504 |
| Cc1cc(CC(C)NC(=O)CCl)n[nH]1 (stereo unspecified) | 0.0722 | -0.115 | -0.509 | -0.138 | -0.131 | 0.19 | 0.11 | -0.115 | -0.0107 |
| Cl.O=C(CCl)N1CCC(Cc2nccs2)C1 (stereo unspecified) | 0.0161 | -0.494 | -0.428 | -0.176 | 0.0343 | -0.0526 | -0.388 | -0.386 | -0.302 |
| O=C(CCl)N1CCOC2(CCC2)C1 | -0.352 | -0.0796 | -0.352 | -0.125 | 0.226 | -0.0758 | -0.141 | -0.57 | -0.148 |
| COc1ccc(-c2csc(NC(=O)CCl)n2)cc1 | -0.0925 | -0.907 | -2.94 (active) | -0.0557 | 0.443 | -0.207 | -0.0658 | -0.702 | -0.997 |
| C#Cc1cccc(NC(=O)CCl)c1 | -0.0771 | -0.239 | -3.08 (active) | -0.206 | 0.0977 | 0.233 | -0.135 | -0.211 | -0.288 |
| O=C(CCl)NCCc1cccc2ccccc12 | -0.35 | 0.214 | -1.22 (active) | 0.273 | 0.236 | 0.159 | 0.162 | 0.0626 | 0.0474 |
| O=C(CCl)N1CCC(c2noc3cc(F)ccc23)CC1 | 0.141 | -0.734 | -1.19 (active) | -0.419 | 0.209 | -0.1 | -0.253 | -0.413 | -0.644 |
| O=C(CCl)NC1CCN(C(=O)C2CCCCC2)CC1 | -0.358 | -0.103 | -1.71 (active) | -0.569 | 0.155 | -0.0528 | -0.0801 | 0.0192 | -0.0926 |
| Cc1cc(Cl)ccc1NC(=O)CCl | -0.00605 | -0.0857 | -3.02 (active) | 0.0767 | 0.0385 | 0.174 | -0.116 | -0.0791 | -0.0787 |
